Data reported in PubChem BioAssay (NCATS).
A number with no mark means an inactive call. Results filed as inconclusive are left out. Activity calls are given as the source filed them. Unless noted, the call rests on the fitted dose curve; in most records, active means well fitted curve in either direction with a large enough effect (not every such curve was filed as active); inconclusive means small, poorly fitted or top-dose-only effect, or another doubt; inactive means flat fitted curve, though single readings scatter.

Experiments:
[1] = biological target: Lysosomal acid glucosylceramidase (Homo sapiens) (UniProt P04062); assay: Glucocerebrosidase-p2 (AID 348; in the data active means potency below about 10 µM; further: potency means the concentration at half of the fitted maximal effect); conditions: purified GBA, blue fluorogenic substrate, 40 min
Lysosomal acid glucosylceramidase (Homo sapiens), sequence (P04062 whole entry, looked up): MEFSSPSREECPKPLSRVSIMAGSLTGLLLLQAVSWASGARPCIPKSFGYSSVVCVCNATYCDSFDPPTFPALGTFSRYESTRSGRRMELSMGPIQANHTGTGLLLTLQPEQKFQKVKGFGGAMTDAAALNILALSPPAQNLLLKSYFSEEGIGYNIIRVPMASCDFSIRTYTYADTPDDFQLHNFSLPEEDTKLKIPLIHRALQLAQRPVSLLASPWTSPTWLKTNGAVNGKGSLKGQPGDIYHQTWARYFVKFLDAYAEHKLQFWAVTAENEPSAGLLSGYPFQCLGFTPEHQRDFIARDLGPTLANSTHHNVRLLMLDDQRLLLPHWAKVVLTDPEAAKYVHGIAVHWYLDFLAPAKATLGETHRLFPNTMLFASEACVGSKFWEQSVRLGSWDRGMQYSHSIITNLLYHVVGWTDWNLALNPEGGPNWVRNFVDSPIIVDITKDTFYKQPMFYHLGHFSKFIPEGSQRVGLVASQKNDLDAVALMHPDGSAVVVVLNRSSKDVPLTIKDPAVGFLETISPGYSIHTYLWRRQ
Procedure, shortened: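 Compounds titrated from 0.6 nM upwards against 0.2 nM enzyme in pH 5.9 citric acid/KH2PO4, taurocholate, tween-20; blue fluorogenic substrate 80 uM, 40 min room temperature, stopped and read Ex 365/Em 440 for AC50.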

[2] = AP1 Signaling Pathway (AID 357); conditions: ME-180 AP-1-bla reporter, EGF-induced, beta-lactamase ratio, 5 h; at 7.69 µM (top of the series) unless noted;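 further: ME-180 reporter cells stimulated with EGF at its EC50 level; on the % scale 0 is the no-effect control and ±100 the full control effect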
Procedure, shortened: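 A ratiometric CCF4 readout (405 nm excitation; 460 and 530 nm emission) quantified AP-1-driven beta-lactamase in ME-180 cells after 5 h with compound and EC50 EGF; AC50 values were derived for activators and inhibitors.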

[3] = biological target: Cytochrome P450 1A2 (Homo sapiens) (UniProt P05177); assay: p450-cyp1a2 (AID 410; calls by dose curve; further: potency means the concentration at half of the fitted maximal effect;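 on activity change, negative = inhibition: -100% = full effect of reference inhibitor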); conditions: recombinant CYP1A2, luciferin-ME demethylation, luminescence; series mostly up to 11.4 µM
Cytochrome P450 1A2 (Homo sapiens), sequence (P05177 whole entry, looked up): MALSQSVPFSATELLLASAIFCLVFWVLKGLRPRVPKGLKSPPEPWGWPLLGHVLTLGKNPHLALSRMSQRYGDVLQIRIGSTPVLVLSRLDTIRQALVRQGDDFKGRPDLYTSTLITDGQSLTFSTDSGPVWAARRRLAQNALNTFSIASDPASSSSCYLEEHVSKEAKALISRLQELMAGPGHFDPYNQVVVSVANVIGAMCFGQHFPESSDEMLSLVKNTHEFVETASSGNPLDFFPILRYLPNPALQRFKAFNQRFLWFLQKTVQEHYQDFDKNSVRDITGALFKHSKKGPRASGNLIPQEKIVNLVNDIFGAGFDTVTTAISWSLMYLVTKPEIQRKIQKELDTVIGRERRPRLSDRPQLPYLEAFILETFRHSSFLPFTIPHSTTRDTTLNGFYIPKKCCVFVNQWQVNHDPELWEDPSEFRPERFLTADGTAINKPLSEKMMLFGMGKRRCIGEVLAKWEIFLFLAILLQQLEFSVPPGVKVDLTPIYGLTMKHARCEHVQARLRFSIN
Procedure, shortened: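 Inhibition was calculated relative to 57 uM furafylline (full inhibition). The reaction used human CYP1A2 at 20nM with Luciferin-ME at its Km, 100uM, driven by an NADPH-regenerating system for 60 min at room temperature.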

[4] = NFAT Signaling Pathway (AID 444); conditions: Jurkat NFAT-bla M1, carbachol, beta-lactamase ratio, 5 h; at 7.69 µM (top of the series) unless noted;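 further: carbachol stimulus at about its EC50 of 1 µM final; on the % scale 0 is the no-effect control and ±100 the full control effect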
Procedure, shortened: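 Read-out: CCF4 FRET ratio (460 nm/530 nm) after 1 h RT dye loading, used for %activity and AC50 from titration series. Cells: Jurkat NFAT-β-lactamase/M1 line, treated with compound plus 1 uM carbachol for 5 h, 37 °C.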

[5] = Stat Signaling Pathway (AID 446); conditions: ME-180 (cervical carcinoma) SIE beta-lactamase reporter, IL-6 stimulated, 5 h; at 7.69 µM (top of the series) unless noted;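 further: ME-180 cervical cancer cells given 40 pM IL-6 alongside compound; SIE-controlled beta-lactamase reporter measured as 460/530 nm FRET emission ratio; on the % scale 0 is the no-effect control and ±100 the full control effect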
Procedure, shortened: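 IL-6/STAT signaling read in ME-180 cells via an SIE beta-lactamase reporter. Stimulus was 40 pM IL-6 (its AC50) for 5 hrs, so both activation and inhibition register.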

[6] = biological target: Glucocorticoid receptor (Homo sapiens) (UniProt P04150); assay: GR-GFP Redistribution (AID 450;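 active means compounds whose dose series gives a full or clear partial fitted curve of increased nuclear translocation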; further: potency means the concentration at half of the fitted maximal effect); conditions: U2OS GR-GFP nuclear translocation, laser cytometry, 2 h
Glucocorticoid receptor (Homo sapiens), sequence (P04150 whole entry, looked up, the tested form may be a part): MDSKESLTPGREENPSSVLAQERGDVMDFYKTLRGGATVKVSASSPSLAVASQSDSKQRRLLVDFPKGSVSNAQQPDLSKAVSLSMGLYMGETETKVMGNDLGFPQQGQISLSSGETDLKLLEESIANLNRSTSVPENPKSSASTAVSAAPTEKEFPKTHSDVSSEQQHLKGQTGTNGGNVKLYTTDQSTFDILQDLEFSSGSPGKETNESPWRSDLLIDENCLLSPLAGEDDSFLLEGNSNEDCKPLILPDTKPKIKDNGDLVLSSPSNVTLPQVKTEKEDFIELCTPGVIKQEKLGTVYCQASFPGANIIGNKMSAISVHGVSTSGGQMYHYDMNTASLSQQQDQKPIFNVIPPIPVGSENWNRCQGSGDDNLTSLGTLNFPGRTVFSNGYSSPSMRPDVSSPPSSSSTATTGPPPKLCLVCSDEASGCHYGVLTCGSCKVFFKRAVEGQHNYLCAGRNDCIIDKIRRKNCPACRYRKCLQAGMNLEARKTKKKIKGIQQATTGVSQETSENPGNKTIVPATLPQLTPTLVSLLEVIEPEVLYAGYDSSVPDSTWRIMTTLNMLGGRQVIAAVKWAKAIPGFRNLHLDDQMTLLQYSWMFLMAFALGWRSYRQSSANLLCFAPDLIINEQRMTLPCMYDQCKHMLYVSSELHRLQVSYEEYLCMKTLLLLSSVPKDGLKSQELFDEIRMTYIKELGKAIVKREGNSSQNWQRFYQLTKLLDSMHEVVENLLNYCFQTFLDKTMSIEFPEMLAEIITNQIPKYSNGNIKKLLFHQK

[7] = biological target: Glucocorticoid receptor (Homo sapiens) (UniProt P04150); assay: GR-EFC Redistribution (AID 451; calls by dose curve; further: potency means the concentration at half of the fitted maximal effect); conditions: CHO-K1 GR-EFC translocation, beta-gal luminescence, 2 h
Procedure, shortened: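 Translocation of GR-ED fusion to nuclear EA restores b-gal, read by luminescence after 1 h room-temperature detection. Engineered CHO-K1 biosensor cells, 1,000/well, exposed 2 h at 37 C to titrations up to 46 uM final.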

[8] = biological target: Mitogen-activated protein kinase 10 (Mus musculus) (UniProt Q61831); assay: JNK3 AlphaScreen Assay (AID 530); conditions: JNK3 lysate, c-Jun phosphorylation; series mostly up to 11.4 µM;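 further: kinase came from lysate of stimulated human HepG2 cells; signal reports phosphorylation of biotinylated GST-cJun 1-79 at Ser73 with 10 µM ATP; on the % scale 0 is the no-effect control and ±100 the full control effect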
Procedure, shortened: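 Room-temperature AlphaScreen kinase assay; pre-activated HepG2 lysate as JNK3 source, biotin-GST-cJun(1-79) substrate, 10 uM ATP, compound 15 min preincubation.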

[9] = biological target: 3',5'-cyclic-AMP phosphodiesterase 4B (Homo sapiens) (UniProt Q07343); assay: qHTS Assay for Inhibitors of PDE-IV (AID 607; active means well fitted activation curve with a large enough effect in the main read-out, with a control signal flat, not every such curve was filed as active; further: % of control where 0% means no effect); conditions: HEK293 ACTOne CNG channel cells, membrane potential fluorescence; series mostly up to 22.9 µM
3',5'-cyclic-AMP phosphodiesterase 4B (Homo sapiens), sequence (Q07343 whole entry, looked up): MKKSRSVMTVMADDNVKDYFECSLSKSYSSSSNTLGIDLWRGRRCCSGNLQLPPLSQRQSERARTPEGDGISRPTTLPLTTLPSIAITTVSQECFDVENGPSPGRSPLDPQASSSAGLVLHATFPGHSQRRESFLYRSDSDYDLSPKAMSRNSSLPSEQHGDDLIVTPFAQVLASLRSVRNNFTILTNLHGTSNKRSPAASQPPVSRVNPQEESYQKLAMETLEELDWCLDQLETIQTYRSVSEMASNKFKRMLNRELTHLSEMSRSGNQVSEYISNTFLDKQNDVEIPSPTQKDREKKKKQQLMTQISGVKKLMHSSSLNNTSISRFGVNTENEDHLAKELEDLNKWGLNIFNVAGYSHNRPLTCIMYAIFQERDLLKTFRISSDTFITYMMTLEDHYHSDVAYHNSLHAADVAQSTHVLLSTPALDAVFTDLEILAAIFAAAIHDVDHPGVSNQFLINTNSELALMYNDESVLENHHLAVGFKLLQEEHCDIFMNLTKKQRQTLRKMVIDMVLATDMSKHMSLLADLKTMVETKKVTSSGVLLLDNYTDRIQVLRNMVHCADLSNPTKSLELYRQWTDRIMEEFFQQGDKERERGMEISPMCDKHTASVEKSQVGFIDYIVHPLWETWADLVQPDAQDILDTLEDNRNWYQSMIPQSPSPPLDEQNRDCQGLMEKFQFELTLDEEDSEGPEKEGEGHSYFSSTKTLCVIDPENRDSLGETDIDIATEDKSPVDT
Procedure, shortened: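 Live HEK293 cells with a modified cyclic nucleotide-gated (CNG) channel report intracellular cAMP via membrane-potential dye fluorescence (ex 535/em 590 nm). Endogenous PDE-IV was targeted. Compounds were tested at up to 22.9 uM final; RO 20-1724 100 uM served as control.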

[10] = biological target: Cytochrome P450 2C9 (Homo sapiens) (UniProt P11712); assay: qHTS Assay for Inhibitors and Substrates of Cytochrome P450 2C9 (AID 883; active means well fitted curve in the direction sought with a large enough effect; an effect the other way counts as inactive or inconclusive; further: nearly all actives have a fitted effect of over 60% in size; further: potency means the concentration at half of the fitted maximal effect); conditions: recombinant CYP2C9, luciferin-H luminescence, 60 min; series mostly up to 11.4 µM
Cytochrome P450 2C9 (Homo sapiens), sequence (P11712 whole entry, looked up): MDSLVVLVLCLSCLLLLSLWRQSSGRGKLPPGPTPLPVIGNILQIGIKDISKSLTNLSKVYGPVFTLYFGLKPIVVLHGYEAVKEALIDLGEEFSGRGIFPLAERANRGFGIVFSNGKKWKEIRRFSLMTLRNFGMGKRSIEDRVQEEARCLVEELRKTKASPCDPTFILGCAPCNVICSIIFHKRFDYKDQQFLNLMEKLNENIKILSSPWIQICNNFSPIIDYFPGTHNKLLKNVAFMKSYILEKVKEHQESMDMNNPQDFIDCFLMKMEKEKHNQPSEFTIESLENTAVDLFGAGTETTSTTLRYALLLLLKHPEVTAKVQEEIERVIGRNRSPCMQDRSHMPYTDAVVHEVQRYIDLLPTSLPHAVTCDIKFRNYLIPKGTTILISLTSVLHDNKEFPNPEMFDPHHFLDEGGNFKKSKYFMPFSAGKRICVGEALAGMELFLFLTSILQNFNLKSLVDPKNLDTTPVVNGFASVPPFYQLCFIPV
Procedure, shortened: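 Turnover of Luciferin-H (100uM, KM) by 10nM human CYP2C9 was measured over 60 min at 37C with NADPH regeneration; inhibitors and some substrates reduce luminescence. Data normalized to sulphaphenazole 57uM.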

[11] = biological target: Cytochrome P450 3A4 (Homo sapiens) (UniProt P08684); assay: qHTS Assay for Inhibitors and Substrates of Cytochrome P450 3A4 (AID 884; active means well fitted curve in the direction sought with a large enough effect; an effect the other way counts as inactive or inconclusive; further: potency means the concentration at half of the fitted maximal effect; nearly all actives have a fitted effect of over 50% in size); conditions: recombinant CYP3A4, Luciferin-PPXE luminescence; series mostly up to 57.1 µM
Cytochrome P450 3A4 (Homo sapiens), sequence (P08684 whole entry, looked up): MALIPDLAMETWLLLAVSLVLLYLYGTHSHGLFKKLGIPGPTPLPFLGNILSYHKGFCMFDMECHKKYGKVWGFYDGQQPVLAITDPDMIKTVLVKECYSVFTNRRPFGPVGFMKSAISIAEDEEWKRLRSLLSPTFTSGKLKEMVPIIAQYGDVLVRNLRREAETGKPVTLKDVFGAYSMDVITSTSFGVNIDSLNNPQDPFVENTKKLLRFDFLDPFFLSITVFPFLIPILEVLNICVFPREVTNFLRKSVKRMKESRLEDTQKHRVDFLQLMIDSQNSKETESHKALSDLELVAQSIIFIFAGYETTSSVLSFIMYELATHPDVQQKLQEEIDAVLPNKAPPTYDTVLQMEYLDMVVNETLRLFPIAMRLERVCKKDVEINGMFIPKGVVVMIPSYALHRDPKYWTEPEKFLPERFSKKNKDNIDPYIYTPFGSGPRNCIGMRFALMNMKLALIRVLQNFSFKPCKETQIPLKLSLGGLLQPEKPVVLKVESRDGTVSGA
Procedure, shortened: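 20 nM human CYP3A4 with 25 uM Luciferin-PPXE (at KM) in 200 mM KPO4, preincubated 10 min with compound; NADPH regeneration started a 60 min RT reaction. Luciferin detected by luminescence, normalized to 57 uM ketoconazole as full inhibition.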

[12] = biological target: Cytochrome P450 3A4 (Homo sapiens) (UniProt P08684); assay: qHTS Assay for Activators of Cytochrome P450 3A4 (AID 885; active means well fitted curve in the direction sought with a large enough effect; an effect the other way counts as inactive or inconclusive; further: nearly all actives have a fitted effect of over 65% in size); conditions: recombinant CYP3A4, Luciferin-PPXE luminescence, 60 min; series mostly up to 11.4 µM
Procedure, shortened: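 Quantitative HTS format: compounds preincubated with 20nM human CYP3A4 and Luciferin-PPXE substrate at KM, reaction started by NADPH regeneration, stopped after 60 min, luciferase luminescence read 20 min later.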

[13] = biological target: Cytochrome P450 2D6 (Homo sapiens) (UniProt P10635); assay: qHTS Assay for Inhibitors and Substrates of Cytochrome P450 2D6 (AID 891; active means well fitted curve in the direction sought with a large enough effect; an effect the other way counts as inactive or inconclusive; further: potency means the concentration at half of the fitted maximal effect; nearly all actives have a fitted effect of over 60% in size); conditions: recombinant CYP2D6, luciferin-ME EGE luminescence; series mostly up to 11.4 µM
Cytochrome P450 2D6 (Homo sapiens), sequence (P10635 whole entry, looked up): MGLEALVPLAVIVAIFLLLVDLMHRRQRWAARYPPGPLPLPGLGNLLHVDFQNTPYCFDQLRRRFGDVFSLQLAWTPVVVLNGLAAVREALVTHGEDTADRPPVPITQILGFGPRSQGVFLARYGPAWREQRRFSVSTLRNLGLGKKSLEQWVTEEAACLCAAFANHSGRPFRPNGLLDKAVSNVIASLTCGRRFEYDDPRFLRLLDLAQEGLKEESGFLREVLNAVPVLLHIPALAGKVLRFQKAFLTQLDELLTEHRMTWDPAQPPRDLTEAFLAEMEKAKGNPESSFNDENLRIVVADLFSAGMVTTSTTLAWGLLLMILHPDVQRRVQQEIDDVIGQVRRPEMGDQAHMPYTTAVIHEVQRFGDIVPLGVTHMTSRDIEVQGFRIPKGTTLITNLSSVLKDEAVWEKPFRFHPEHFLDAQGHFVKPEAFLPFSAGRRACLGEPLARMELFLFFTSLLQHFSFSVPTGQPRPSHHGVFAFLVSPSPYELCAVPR
Procedure, shortened: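 Human CYP2D6 (5 nM) with 30 uM Luciferin-ME EGE (at Km) in 100 mM KPO4, compound preincubated 10 min, then NADPH regeneration system for 60 min at room temperature. Luciferin read by luminescence; normalized to 1.43 uM quinidine.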

[14] = biological target: Cytochrome P450 2C19 (Homo sapiens) (UniProt P33261); assay: qHTS Assay for Inhibitors and Substrates of Cytochrome P450 2C19 (AID 899; active means well fitted curve in the direction sought with a large enough effect; an effect the other way counts as inactive or inconclusive; further: potency means the concentration at half of the fitted maximal effect; nearly all actives have a fitted effect of over 60% in size); conditions: recombinant CYP2C19, luciferin-H EGE luminescence; series mostly up to 11.4 µM
Cytochrome P450 2C19 (Homo sapiens), sequence (P33261 whole entry, looked up): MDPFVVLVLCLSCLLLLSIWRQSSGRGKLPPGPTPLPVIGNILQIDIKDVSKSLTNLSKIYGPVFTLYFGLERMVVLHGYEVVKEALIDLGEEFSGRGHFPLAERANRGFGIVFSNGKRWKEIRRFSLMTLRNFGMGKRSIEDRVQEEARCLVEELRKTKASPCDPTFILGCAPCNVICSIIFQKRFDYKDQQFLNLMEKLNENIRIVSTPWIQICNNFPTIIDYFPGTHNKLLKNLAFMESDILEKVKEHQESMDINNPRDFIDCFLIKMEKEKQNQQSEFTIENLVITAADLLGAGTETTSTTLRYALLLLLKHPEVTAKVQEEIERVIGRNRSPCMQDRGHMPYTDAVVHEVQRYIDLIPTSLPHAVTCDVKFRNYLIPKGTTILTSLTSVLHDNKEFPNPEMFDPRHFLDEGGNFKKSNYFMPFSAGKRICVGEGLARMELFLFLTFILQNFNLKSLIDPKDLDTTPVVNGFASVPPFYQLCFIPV
Procedure, shortened: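 Reactions contain 5nM enzyme, 10uM Luciferin-H EGE (KM) and 50mM KPO4; compound preincubates 10 min at 37C, NADPH regeneration starts turnover for 60 min. Luminescence after detection reagent gives activity.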

SMILES | Potency [1] | activity change, negative = inhibition [2] | Potency [3] | activity change, negative = inhibition [4] | activity, negative = inhibition [5] | Potency [6] | Potency [7] | Potency [8] | Potency [9] | Potency [10] | Potency [11] | Potency [12] | Potency [13] | Potency [14] | activity change, negative = inhibition [3]
C/C(=C\c1ccc(Cl)cc1)C(C)(C)C(=O)O | > 11.4 µM | 2.81% | inactive | -8.85% | -7.44% | > 46 µM | > 9.22 µM | inactive | inactive |  |  |  |  |  | 
NNC(=O)CCc1ccc2ccc3ccccc3c2c1 | > 11.4 µM | -3.44% | 0.0316 µM (active) | 13.8% | -11% | > 46 µM | > 9.22 µM | inactive | inactive | 1.58 µM (active) | 0.398 µM (active) | inactive | 1.58 µM (active) | 0.251 µM (active) | 
CCSC[C@@H](N)C(=O)O | > 11.4 µM | 5.2% |  | -9.5% | 0.221% | > 46 µM | > 9.22 µM | inactive | inactive |  |  |  |  |  | -1.6% [at 2.29 µM]
Nc1nc(N)c(CCCCc2ccccc2)c(N)n1 | > 11.4 µM | 17.9% |  | 2.59% | 1.49% | > 46 µM | > 9.22 µM | inactive | inactive |  |  |  |  |  | -0.2% [at 2.29 µM]
NS(=O)(=O)c1cc(Br)c(N=Nc2ccc(O)c3ncccc23)c(Br)c1 | > 11.4 µM | -0.828% | 1.26 µM (active) | 10.5% | 21.9% | > 46 µM | > 9.22 µM | inactive | inactive | inactive |  |  |  |  | 
O=S(O)O.O=S(O)O.[Co].[NH2-].[NH2-].[NH2-].[NH2-] | > 11.4 µM | -7.83% | inactive | 15.9% | 26% | > 46 µM | > 9.22 µM | inactive | inactive |  |  |  |  |  | 
Cn1c(=O)c2[nH]c(CS(=O)(=O)Cc3nc4c([nH]3)c(=O)n(C)c(=O)n4C)nc2n(C)c1=O | > 11.4 µM | -5.52% |  | -4.99% | -2.96% | > 46 µM | > 9.22 µM | inactive | inactive |  |  |  |  |  | -21.1% [at 2.29 µM]
c1c[nH]c(CN2CCN(Cc3ncc[nH]3)CC2)n1 | > 11.4 µM | 4.41% | inactive | -12.2% | -5.33% | > 46 µM | > 9.22 µM | inactive | inactive |  |  |  |  |  | 
O=C(O)c1ccc(OCc2ccccc2)c(Cl)c1 | > 11.4 µM | -4.15% |  | 2.05% | 6.68% | > 46 µM | > 9.22 µM | inactive | inactive |  |  |  |  |  | -3.2% [at 2.29 µM]
O=[N+]([O-])c1ccc(Cl)c(CNc2ncnc3c2ncn3[C@@H]2CCCCO2)c1 | > 11.4 µM | -3.17% | 5.01 µM (active) | 6.3% | 1.26% | > 46 µM | > 9.22 µM | inactive | inactive |  |  |  |  |  | 
CN(CC(=O)O)Cc1c(O)c(Cl)cc(Cl)c1Cl | > 11.4 µM | -1.4% |  | 11.2% | 4.84% | > 46 µM | > 9.22 µM | inactive | inactive |  |  |  |  |  | -1% [at 2.29 µM]
O=[N+]([O-])c1ccc2c(c1)Cc1cc(N=Cc3ccc4c(c3)OCO4)ccc1-2 | > 11.4 µM | -3.82% | 0.794 µM (active) | -8.54% | -4.51% | > 46 µM | > 9.22 µM | inactive | inactive |  |  |  |  |  | 
Cc1ccc(S(=O)(=O)N[C@H](CO)C(=O)O)cc1 | > 11.4 µM | 1.84% | inactive | -20.5% | 0.571% | > 46 µM | > 9.22 µM | inactive | inactive |  |  |  |  |  | 
CCN=C(N)CSS(=O)(=O)O | > 11.4 µM | 9.8% | inactive | -7.3% | -20% | > 46 µM | > 9.22 µM | inactive | inactive |  |  |  |  |  | 
O=C(C[C@@H]1C=Cc2ccccc2N1C(=O)c1ccccc1)c1ccccc1 | > 11.4 µM | -6.74% |  | -22.9% | -9.68% | > 46 µM | > 9.22 µM | inactive | inactive | 2.51 µM (active) | 3.98 µM (active) | inactive |  | 0.501 µM (active) | -23.2% [at 2.29 µM]
